The values below come from PubChem BioAssay.

Each structure is given as a SMILES string.

For this experiment, the system named is Human papillomavirus type 1a E7 protein (residues 1-88). As to the kind of experiment: HPV1a E7 small-molecule binders, primary screen, biochemical, small-molecule microarray, residues 1-88, 635 nm (AID 1129). The settings on record: small-molecule microarray binding, fluorescence 635 nm; higher = more signal.
For `[N-]=[N+]=NCc1ccccc1[C@H]1OC(c2ccc(OCCCO)cc2)=N[C@@]1(CCS(=O)(=O)c1ccccc1)C(=O)NCc1ccccc1`, the composite z-score stood at 1.2.

With `COc1ccc([Si](C)(C)[C@H]2[C@H](CCO)O[C@@]3(C(=O)N(Cc4ccc(N5C(=O)c6ccccc6Oc6ccccc65)cc4)c4ccccc43)[C@@H]2C)cc1`, the composite z-score was -0.76.

Turning to `O=C(NCC(O)CO)[C@@]1(CCS(=O)(=O)c2ccccc2)COC(c2ccc(OCCCO)cc2)=N1` (some centres undefined), the composite z-score is 1.17.

In the case of `C=CCC(OC(C)=O)[C@@H]1[C@@H](N(Cc2cccc3ccccc23)C(=O)Cc2ccc(F)cc2)c2cc(OCCCO)ccc2N1C(=O)c1ccc(-c2ccccc2)cc1` (some centres undefined), the composite z-score is -0.0075.

For `C=CCNC(=O)[C@@H]1[C@H]2C(=O)O[C@H](c3ccccc3)[C@H](c3ccccc3)N2[C@H](c2ccc(O)cc2)[C@@]12C(=O)N(C(=O)OCCOC)c1ccc(C#CCCO)cc12`, the composite z-score is 0.779.

`C=CCNC(=O)[C@@H]1[C@H]2C(=O)O[C@H](c3ccccc3)[C@H](c3ccccc3)N2[C@H](c2ccc(OCCO)cc2)[C@@]12C(=O)N(C(=O)OCCOC)c1ccc(C#CCCO)cc12`: the composite z-score came out at 1.17.

For the compound `C=CCOC(=O)[C@H]1[C@@H]2C(=O)O[C@@H](c3ccccc3)[C@@H](c3ccccc3)N2[C@@H](c2ccc(OCCOC(=O)[C@H]3C[C@H]4C(=O)N[C@@H](CCCCNC(C)=O)C(=O)N4[C@H]3c3cccc(OCCO)c3)cc2)[C@]12C(=O)Nc1ccc(I)cc12`, the composite z-score came to 1.15.

Take `COCCOC(=O)N1C(=O)[C@@]2(c3cc(C#CC4=CCCCC4)ccc31)[C@H](c1ccc(O)cc1)N1[C@H](c3ccccc3)[C@H](c3ccccc3)OC(=O)[C@H]1[C@@H]2C(=O)NC[C@H](O)c1ccccc1`: the composite z-score is 1.22.

The compound `CN1C(=O)C2C=CC(C(O)c3ccc(I)cc3)N(Nc3ccccc3)C2C1=O` (centres undefined) displayed a composite z-score of 1.22.
